OPRK1 antag MB = antagonists of human kappa opioid receptor OPRK1, Maybridge library; OPRK1 cells, antagonist mode, fluorescence readout; Kappa-type opioid receptor (Homo sapiens), P41145; 16,000 tested, 0.4% active; inhibition, % at 9 µM; in the data active = inhibition above about 50%
Luminol counter = counter-screen for Nox1 inhibitors: inhibitors of luminol chemiluminescence; HRP/luminol/H2O2 chemiluminescence counterscreen; inhibition, % at 6.7 µM; 16,000 tested, 0.4% active; AID 1823, 2009; also: reference of the scale not given here
Nox1 inhibitor = inhibitors of human NADPH oxidase 1 (Nox1). Q9Y5S8. HT29 cells, luminol chemiluminescence ROS. inhibition, % at 6.7 µM. 16,000 tested, 0.81% active. AID 1792, 2009
Target sequence (Q9Y5S8 whole entry, looked up): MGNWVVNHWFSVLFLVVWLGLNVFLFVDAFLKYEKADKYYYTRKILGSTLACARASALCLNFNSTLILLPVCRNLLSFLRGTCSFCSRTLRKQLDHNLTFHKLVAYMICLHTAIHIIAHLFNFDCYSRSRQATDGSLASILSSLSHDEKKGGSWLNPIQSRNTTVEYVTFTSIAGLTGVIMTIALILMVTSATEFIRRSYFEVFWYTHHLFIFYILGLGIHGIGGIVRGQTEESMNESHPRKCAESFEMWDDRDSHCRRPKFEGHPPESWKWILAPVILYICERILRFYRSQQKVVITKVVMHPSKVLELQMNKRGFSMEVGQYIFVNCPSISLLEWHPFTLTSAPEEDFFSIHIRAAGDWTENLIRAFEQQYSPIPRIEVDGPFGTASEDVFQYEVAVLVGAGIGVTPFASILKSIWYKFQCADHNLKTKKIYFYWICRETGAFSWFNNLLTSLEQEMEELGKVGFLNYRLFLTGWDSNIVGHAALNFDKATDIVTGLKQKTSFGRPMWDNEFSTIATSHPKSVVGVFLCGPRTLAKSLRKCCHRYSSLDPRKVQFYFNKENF
PME-1 Maybridge = inhibitors of human PME-1 in Maybridge library; Protein phosphatase methylesterase 1 (Homo sapiens), Q9Y570; recombinant PME-1, FP-Rh probe fluorescence polarization; inhibition, % at 9 µM; 16,000 tested, 0.5% active; AID 2291, 2010; in the data active = inhibition above about 30%
Hits are given with their value; – = inactive. Compounds with a hit are over-represented: about 2.2% of the library has one in this group of screens. Rule as the data show it, unless noted: active = inhibition above about 75%; inactive = the rest.

SMILES	OPRK1 antag MB	Luminol counter	Nox1 inhibitor	PME-1 Maybridge
FC(F)(F)c1ccc2cccc(C(F)(F)F)c2n1	–	–	–	–
N#Cc1cc([N+](=O)[O-])ccc1Sc1nnc(N)s1	–	–	–	–
CN(C)/C=C/C(=O)c1ccccn1	–	–	–	–
CC1CN(c2ccc(NC(=S)NCc3ccco3)cc2)CC(C)O1 (centres undefined)	–	–	–	–
CC(C)(C)OC(=O)C(C)(C)S(=O)(=O)c1ccc(Cl)cc1	–	–	–	–
O=C(COc1ccc(C2=NCCS2)cc1)Nc1ccc(Cl)cc1	–	–	–	–
FC(F)(F)c1cccc(N=Cc2cccnc2)c1	–	–	–	–
Cn1c(Sc2ncnc(Sc3nnc(C(F)(F)F)n3C)c2[N+](=O)[O-])nnc1C(F)(F)F	–	101	–	–
Cc1cc(OC(=O)c2c(-c3ccccc3)noc2C)c2cc(F)ccc2n1	–	–	–	–
CCOc1c(NN(C)C)c(=O)c1=O	–	102	–	–
CN(NC=C(C#N)C#N)c1ccccc1[N+](=O)[O-]	–	–	104.2	–
O=c1c2cc(-c3ccccc3)sc2nnn1/N=C/c1cccs1	70.9	–	–	–
N/C(=N\OC(=O)c1cccs1)c1nccnc1Oc1cccc(C(F)(F)F)c1	–	–	–	–
CC1CN(c2ccc(NC(=S)NN)cc2)CC(C)O1 (centres undefined)	–	–	101.7	–
O=C(Cc1ccccc1Cl)N/N=C(/C(=O)O)c1ccccc1	–	–	–	38.2
COC(=O)c1cc(-c2ccc(OC)cc2)c(-c2ccc(OC)cc2)s1	78.4	–	–	–
S=c1[nH]cc(-c2ccc(Br)cc2)[nH]1	–	–	98	–
Cc1noc(C)c1C(=O)Nc1ccc(N2CCOCC2)nc1N1CCOCC1	–	–	78	–
CCCCCCCCCCCC(=O)ON1C(=O)CCC1=O	50.5	–	–	–
CCOC(=O)[C@@H](N)CCSC	52	–	–	–
O=C(NNC(=O)c1cccc([N+](=O)[O-])c1)Nc1ccc(Cl)cc1	–	–	–	–
C(=Nc1cccc2ccccc12)c1ccccc1	–	–	–	–
COc1ccc(NC(C)=O)cc1C(C)=O	–	–	–	–
CC(C)(C)C(=O)Oc1ccc(-c2csnn2)cc1	–	–	–	–
Cc1nc(C(F)(F)F)c(C(=O)NNc2ncc(C(F)(F)F)cc2Cl)s1	–	–	85	–
SMILES	OPRK1 antag MB	Luminol counter	Nox1 inhibitor	PME-1 Maybridge
O=C1CS/C(=C\C(=O)N2CCOCC2)N1	–	78	–	–
COc1ccccc1NC(=O)NCCN1CCN(Cc2ccccc2)CC1	80.2	–	–	–
O=C(N/N=C/c1ccc(O)cc1)N/N=C/c1ccc(O)cc1	–	–	96.2	–
O=C(Nc1ccc(Cl)cc1)Oc1ccc(-c2csnn2)cc1	–	101.7	–	–
CC(=O)Nc1sc(=Nc2ccc(C)c(C)c2)n(C(C)=O)c1-c1ccc2c(c1)OCO2	–	–	–	35
O=[N+]([O-])c1ccc(-c2nc(-c3ccc(-c4csnn4)cc3)no2)cc1	–	–	–	–
Cc1ccc(NC(=O)Nc2ccc(OCc3ccccc3)cc2)cc1NS(C)(=O)=O	–	–	–	–
Cc1nnsc1-c1nnc(SCC(=O)Nc2ccc(F)cc2)n1C1CC1	–	–	–	–
O=C(c1ccc([N+](=O)[O-])cc1)N1CCNCC1	–	–	–	–
S=c1[nH]nc(-c2ccccc2)n1/N=C/c1cccs1	–	–	–	–
CCOC(=O)c1cnc(-c2cccs2)nc1Nc1cccc(C(F)(F)F)c1	–	–	–	–
O=[N+]([O-])c1cc(Br)cnc1Sc1n[nH]c(-c2ccccc2)n1	–	99	–	–
COc1ccc(C(=O)C=C(C)C)c(O)c1O	–	–	76	–
N#Cc1c(C(F)(F)F)c([N+](=O)[O-])c(-c2cccc([N+](=O)[O-])c2)[nH]c1=O	–	–	–	–
Cc1ccc(N(C)NC=C(C#N)C#N)nn1	–	–	–	–
CCn1c(=S)[nH]c2sc(C)c(C)c2c1=O	–	90	–	–
O=[N+]([O-])c1cc(Cl)ccc1Sc1ccccc1NS(=O)(=O)c1ccc(F)cc1	–	–	–	63
Fc1cccc(NC(=S)Nc2ccc3ccccc3c2)c1	–	–	–	–
COc1cc2ncnc(NNC(=O)c3cccs3)c2cc1OC	–	–	86.4	–
O=C(Nc1cc(-c2cccs2)nn1-c1ccc(F)cc1)C1CCC1	–	–	–	–
CC(=O)c1ccc(Br)s1	–	–	–	–
CCS(=O)(=O)c1ccc(O)c(NC(=O)c2ccccc2C(=O)O)c1	–	–	95.7	–
CCOC(=O)C(N)CCCCN (centres undefined)	–	–	–	–
Cc1cc(=O)n2ncnc2n1CC(=O)NNC(=S)Nc1ccc(Cl)cc1Cl	–	75	–	–
O=Cc1c(O)c2ccccc2c2ccccc12	72	–	–	31
SMILES	OPRK1 antag MB	Luminol counter	Nox1 inhibitor	PME-1 Maybridge
C/C=C/C=N/NC(=O)N/N=C/C=C/C	–	–	–	–
NC(=NC(=O)c1cccc(C(F)(F)F)c1)c1ccc(C(F)(F)F)cn1	58	–	–	–
CCOC(=O)C1=C(C)NC(=O)CC1	–	–	–	–
O=C(CN(Cc1ccccc1)Cc1ccccc1)Nc1nnc(-c2cccs2)s1	–	–	–	–
COC(=O)c1cnn(-c2ccc(Cl)cc2)c1C=C(C#N)C#N	74.7	–	–	–
COC(=O)c1cnn(-c2ccc(Cl)cc2)c1C=Nc1ccc(C)cc1	–	–	–	–
C/C(=N\N=C(/C)c1cccc([N+](=O)[O-])c1)c1cccc([N+](=O)[O-])c1	–	–	–	–
Cc1ccnc(-n2c(=S)[nH]c3sc(C)c(C)c3c2=O)c1	–	100	–	–
CN(C)c1ccc(-n2nnnc2SCC(=O)c2cc3ccccc3o2)cc1	–	–	–	–
COc1cccc(/C=C(\C#N)c2ccc([N+](=O)[O-])cc2)c1OC	69	–	–	–
Nc1nc(NCc2ccccc2OC(F)(F)F)n[nH]1	–	–	88	–
O=C(Oc1ccc(-c2csnn2)cc1)c1ccc([N+](=O)[O-])o1	–	101.4	–	–
COc1cccc(C=Nc2ccccc2N2C(=O)c3ccccc3C2=O)c1O	–	–	–	–
O=C(COc1ccc(C2SCCS2)cc1)Nc1cc(Cl)cc(Cl)c1	–	–	–	124
CCOC(=O)c1csc(N/N=C2\CCc3ccccc32)n1	–	–	–	61
O=C(c1ccc(F)cc1)N1CCCn2c(SCc3ccccc3Cl)nnc21	–	–	–	–
CCOC(=O)CCc1ccc2c(c1)NC(c1ccc([N+](=O)[O-])s1)O2 (centres undefined)	–	–	82	–
O=S(=O)(Oc1ccc(Cl)cc1)c1cc(S(=O)(=O)Oc2ccc(Cl)cc2)c(Cl)s1	–	–	–	–
NC(N)=NC(N)=Nc1ccc(Cl)cc1C(=O)c1ccccc1	–	–	–	–
O=C1CNC(=S)N1CCc1ccc(O)c(O)c1	–	96.2	92.9	–
Cc1ccc(S(=O)(=O)Nc2ccc(C)cc2NS(=O)(=O)c2ccc(F)cc2)cc1	–	–	–	–
C#Cc1cccc(NC(=O)c2sc3nc4c(c(-c5cccs5)c3c2N)CCCC4)c1	65	–	–	–
